Compounds without any hit were thinned out: in the full panel of roughly 79,000, 15% have a hit. Active and inactive are the calls of the source. Rule as the data show it: active = growth inhibition above about 70%; inactive = the rest.
Assays:
[1] = NCI Yeast Anticancer Drug Screen. Data for the rad52 strain (AID 147);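 also: 0% = growth of vehicle-treated control cultures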; details: S. cerevisiae rad52 mutant growth inhibition, stronger effect = higher value
In short: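 Yeast strain carrying a DNA damage repair alteration was exposed to test compounds. Growth inhibition was measured relative to vehicle-treated controls.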

[2] = NCI Yeast Anticancer Drug Screen. Data for the wt1 strain (AID 149);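 also: 0% = growth of vehicle-treated wt1 cultures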; details: S. cerevisiae wt1 strain (SPY 50644) growth inhibition, stronger effect = higher value
In short: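 Readout: yeast growth inhibition, normalised to vehicle controls, in the wt1 strain exposed to test compounds.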

[3] = NCI Yeast Anticancer Drug Screen. Data for the rad50 strain (AID 155);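 also: 0% = growth of vehicle-only cultures of the same strain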; details: S. cerevisiae rad50 strain growth inhibition, stronger effect = higher value
In short: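 Compounds were tested on a yeast strain with an engineered DNA damage repair alteration; the reported value is growth inhibition normalised to vehicle treatment.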

[4] = NCI Yeast Anticancer Drug Screen. Data for the mec2-1 strain (AID 157); details: S. cerevisiae mec2-1 strain, stronger effect = higher value
In short: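 mec2-1 yeast strain, carrying an alteration in DNA damage repair or cell cycle control, was exposed to compounds; growth inhibition was measured relative to vehicle-treated controls.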

[5] = NCI Yeast Anticancer Drug Screen. Data for the rad14 strain (AID 159);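 also: 0% = growth of vehicle-treated control cultures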; details: S. cerevisiae rad14 strain growth inhibition, stronger effect = higher value
In short: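 Compound-treated yeast with a defined DNA-repair lesion; growth inhibition normalised to vehicle-treated cultures.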

[6] = NCI Yeast Anticancer Drug Screen. Data for the sgs1 mgt1 strain (AID 161);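 also: 0% = growth of cultures given vehicle only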; details: S. cerevisiae sgs1 mgt1 strain, stronger effect = higher value
In short: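 Yeast cells carrying a defined DNA-repair defect were exposed to test compounds. Growth inhibition was measured relative to vehicle-treated controls.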

[7] = NCI Yeast Anticancer Drug Screen. Data for the CLN2oe strain (AID 163);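 also: 0% = growth of vehicle-only control cultures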; details: S. cerevisiae CLN2oe strain, stronger effect = higher value
In short: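 Yeast cells carrying a defined cell-cycle control alteration were exposed to test compounds. Growth inhibition was scored against vehicle-treated control cultures.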

[8] = NCI Yeast Anticancer Drug Screen. Data for the cln2 rad14 strain (AID 165);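 also: 0% = growth equal to vehicle treated cultures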; details: S. cerevisiae cln2 rad14 strain, stronger effect = higher value
In short: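 Yeast carrying cln2 and rad14 alterations (cell cycle control and DNA damage repair) were exposed to compounds. Growth inhibition was measured against vehicle-treated controls.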

[9] = NCI Yeast Anticancer Drug Screen. Data for the bub3 strain (AID 167); details: S. cerevisiae bub3 mutant strain, stronger effect = higher value
In short: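 Growth of a checkpoint-deficient yeast mutant is measured after compound exposure. Values represent inhibition relative to vehicle.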

[10] = NCI Yeast Anticancer Drug Screen. Data for the wt2 strain (AID 169);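 also: 0% = growth of vehicle-treated yeast cultures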; details: S. cerevisiae wt2 strain growth inhibition, stronger effect = higher value
In short: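 Yeast cells were exposed to test compounds, and growth inhibition was measured relative to vehicle-treated controls.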

[11] = NCI Yeast Anticancer Drug Screen. Data for the mlh1 strain (AID 171);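 also: 0% = growth of vehicle-treated control cultures of the same strain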; details: S. cerevisiae mlh1 strain growth inhibition, stronger effect = higher value
In short: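 Yeast carrying a defined genetic alteration in DNA damage repair or cell cycle control were exposed to test compounds. Growth inhibition was measured relative to vehicle-treated controls.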

[12] = NCI Yeast Anticancer Drug Screen. Data for the mlh1 rad18 strain (AID 175); details: S. cerevisiae mlh1 rad18 strain growth inhibition, stronger effect = higher value
In short: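 Growth inhibition of the yeast strain was measured after compound exposure and expressed relative to vehicle-treated controls. The strain carries defined defects in DNA damage repair.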

[13] = NCI Yeast Anticancer Drug Screen. Data for the rad18 strain (AID 177); details: S. cerevisiae rad18 mutant growth inhibition, stronger effect = higher value
In short: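 Yeast carrying a defined DNA damage repair alteration were exposed to compounds. Growth inhibition was expressed relative to vehicle-treated controls.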

[14] = NCI Yeast Anticancer Drug Screen. Data for the rad50EPP+ strain (AID 151);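 also: 0% = growth of vehicle-treated control cultures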; details: S. cerevisiae rad50 mutant strain, stronger effect = higher value
In short: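 Yeast strain carrying rad50 alteration (rad50EPP+) exposed to compounds; growth inhibition measured relative to vehicle-treated controls.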

[15] = NCI Yeast Anticancer Drug Screen. Data for the sgs1 strain (AID 173);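 also: 0% = growth of vehicle-only control cultures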; details: S. cerevisiae sgs1 mutant, stronger effect = higher value
In short: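 Yeast mutant strains carrying defined defects in DNA damage repair or cell cycle control were exposed to test compounds. Growth inhibition was scored against vehicle-treated controls.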

[16] = at 5.0 µM (retest, dose inferred, filed as 0.5)
[17] = at 50.0 µM (retest, dose inferred, filed as 5.0)

Measured: growth inhibition

COc1cc(CNc2ccc(C(C)C)cc2)cc(OC)c1OC
inactive: [1]; at 1.2 µM 21% | [1]; at 3.7 µM 3% | [1]; at 11.0 µM -17% | [1]; at 33.0 µM 13% | [2]; at 1.2 µM 1% | [2]; at 3.7 µM 15% | [2]; at 11.0 µM 7% | [2]; at 33.0 µM -8% | [2]; at 100.0 µM 56% | [3]; at 1.2 µM 13% | [3]; at 3.7 µM 0% | [3]; [16] -1% | [3]; at 11.0 µM -2% | [3]; at 33.0 µM -19% | [3]; [17] -3% | [3]; at 50.0 µM 32.5% | [4]; at 1.2 µM 8% | [4]; at 3.7 µM -8% | [4]; [16] -42% | [4]; at 11.0 µM -4% | [4]; at 33.0 µM -25% | [4]; [17] 1% | [4]; at 50.0 µM 25.4% | [4]; at 100.0 µM 59% | [5]; at 1.2 µM -6% | [5]; at 3.7 µM -17% | [5]; at 11.0 µM -31% | [5]; at 33.0 µM -50% | [6]; [16] -7% | [6]; [17] 25% | [6]; at 50.0 µM 64% | [7]; at 1.2 µM -12% | [7]; at 3.7 µM -19% | [7]; at 11.0 µM -28% | [7]; at 33.0 µM -50% | [7]; at 100.0 µM -4% | [8]; [16] 6% | [8]; [17] 24% | [8]; at 50.0 µM 6.85% | [9]; at 1.2 µM -13% | [9]; at 3.7 µM -22% | [9]; [16] 13% | [9]; at 11.0 µM -26% | [9]; at 33.0 µM -6% | [9]; at 50.0 µM 65.2% | [10]; at 1.2 µM -1% | [10]; at 3.7 µM -26% | [10]; at 11.0 µM -9% | [10]; at 33.0 µM -20% | [10]; at 100.0 µM 69% | [11]; at 1.2 µM -2% | [11]; at 3.7 µM -21% | [11]; at 11.0 µM -15% | [11]; at 33.0 µM -20% | [12]; [16] -11% | [12]; [17] 32% | [12]; at 50.0 µM 55.7% | [13]; at 1.2 µM 4% | [13]; at 3.7 µM 9% | [13]; at 11.0 µM -5% | [13]; at 33.0 µM 9% | [13]; at 100.0 µM 64%
active: [1]; at 100.0 µM 78% | [3]; at 100.0 µM 73% | [5]; at 100.0 µM 72% | [9]; [17] 78% | [9]; at 100.0 µM 71% | [11]; at 100.0 µM 76%

CCCc1[nH]nc(C(N)=O)c1N=NN(C)C
active: [1]; at 33.0 µM 90% | [1]; at 100.0 µM 96% | [14]; at 33.0 µM 82% | [14]; at 100.0 µM 95% | [3]; at 33.0 µM 83% | [3]; [17] 81% | [3]; at 50.0 µM 94.8% | [3]; at 100.0 µM 94% | [15]; at 100.0 µM 85% | [12]; at 50.0 µM 73.5% | [13]; at 33.0 µM 83% | [13]; at 100.0 µM 94%
inactive: [1]; at 1.2 µM 2% | [1]; at 3.7 µM 12% | [1]; at 11.0 µM 37% | [14]; at 1.2 µM 2% | [14]; at 3.7 µM 16% | [14]; at 11.0 µM 43% | [3]; at 1.2 µM 3% | [3]; at 3.7 µM 4% | [3]; [16] -108% | [3]; at 11.0 µM 31% | [4]; at 1.2 µM 1% | [4]; at 3.7 µM -1% | [4]; [16] -44% | [4]; at 11.0 µM -14% | [4]; at 33.0 µM 11% | [4]; [17] -15% | [4]; at 50.0 µM 14.1% | [4]; at 100.0 µM 63% | [5]; at 1.2 µM 0% | [5]; at 3.7 µM -1% | [5]; at 11.0 µM 5% | [5]; at 33.0 µM 11% | [5]; at 100.0 µM 30% | [6]; [16] -55% | [6]; [17] 18% | [6]; at 50.0 µM 44.1% | [7]; at 1.2 µM -3% | [7]; at 3.7 µM -3% | [7]; at 11.0 µM 2% | [7]; at 33.0 µM -3% | [7]; at 100.0 µM 5% | [8]; [16] -59% | [8]; [17] -48% | [8]; at 50.0 µM 13.4% | [9]; at 1.2 µM -13% | [9]; at 3.7 µM -9% | [9]; [16] -60% | [9]; at 11.0 µM -5% | [9]; at 33.0 µM -6% | [9]; [17] -73% | [9]; at 50.0 µM -0.25% | [9]; at 100.0 µM 4% | [10]; at 1.2 µM -1% | [10]; at 3.7 µM 0% | [10]; at 11.0 µM -1% | [10]; at 33.0 µM 3% | [10]; at 100.0 µM 10% | [11]; at 1.2 µM 7% | [11]; at 3.7 µM -5% | [11]; at 11.0 µM -2% | [11]; at 33.0 µM 0% | [11]; at 100.0 µM 11% | [15]; at 1.2 µM 0% | [15]; at 3.7 µM -3% | [15]; at 11.0 µM 24% | [15]; at 33.0 µM 56% | [12]; [16] -120% | [12]; [17] 13% | [13]; at 1.2 µM -2% | [13]; at 3.7 µM 6% | [13]; at 11.0 µM 32%

O=C(O)c1[nH]c(=O)c2ccccc2c1Nc1ccccc1
inactive: [1]; at 1.2 µM -2% | [1]; at 3.7 µM -1% | [1]; at 11.0 µM 2% | [1]; at 33.0 µM 4% | [1]; at 100.0 µM 3% | [2]; at 1.2 µM -1% | [2]; at 3.7 µM -2% | [2]; at 11.0 µM -2% | [2]; at 33.0 µM -1% | [2]; at 100.0 µM 1% | [14]; at 1.2 µM -3% | [14]; at 3.7 µM -2% | [14]; at 11.0 µM 0% | [14]; at 33.0 µM -1% | [14]; at 100.0 µM 6% | [3]; at 1.2 µM -3% | [3]; at 3.7 µM -1% | [3]; [16] -6% | [3]; at 11.0 µM 1% | [3]; at 33.0 µM 4% | [3]; [17] -11% | [3]; at 50.0 µM -0.85% | [3]; at 100.0 µM 0% | [4]; at 1.2 µM -3% | [4]; at 3.7 µM -3% | [4]; [16] -13% | [4]; at 11.0 µM -2% | [4]; at 33.0 µM 1% | [4]; [17] -24% | [4]; at 50.0 µM -1.2% | [4]; at 100.0 µM 3% | [6]; [16] 0% | [6]; [17] 5% | [6]; at 50.0 µM 10.3% | [8]; [16] -23% | [8]; [17] 41% | [8]; at 50.0 µM -10.4% | [9]; at 1.2 µM -2% | [9]; at 3.7 µM -2% | [9]; [16] -4% | [9]; at 11.0 µM -3% | [9]; at 33.0 µM -3% | [9]; [17] -11% | [9]; at 50.0 µM -6.6% | [9]; at 100.0 µM -2% | [10]; at 1.2 µM -3% | [10]; at 3.7 µM -3% | [10]; at 11.0 µM -2% | [10]; at 33.0 µM -4% | [10]; at 100.0 µM 0% | [11]; at 1.2 µM -2% | [11]; at 3.7 µM 0% | [11]; at 11.0 µM 0% | [11]; at 33.0 µM 1% | [11]; at 100.0 µM 4% | [15]; at 1.2 µM -7% | [15]; at 3.7 µM -3% | [15]; at 11.0 µM 1% | [15]; at 33.0 µM 1% | [15]; at 100.0 µM 2%
